Compounds with a hit are over-represented: about 21% of the library has one in this group of screens.
Pf growth 48h: inhibits P. falciparum growth in the first generation, 48 h | actives 5.9% (n = 310,000) | AID 504832 | Potency, µM (titrated, usually from 28.7 µM), for inactives: at the highest dose activity change, negative = inhibition, most hits filed as inhibitors | P. falciparum luciferase growth in erythrocytes, 48 h; also: potency is read from the fitted curve at half-maximal effect; % is scaled to controls: 0 for no effect and ±100 for the full control effect
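In quantitative HTS format, infected erythrocytes bearing luciferase-reporter parasites were treated for a single generation at 37 C. Luminescence after adding detection reagent served as the growth measure.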
HCV inh: inhibitors of hepatitis C virus infection; Potency, µM (doses to about 41.8 µM), inactives show top-dose activity change, negative = inhibition, actives largely listed as inhibitors; Huh7.5.1 HCVcc-Cre infection, luciferase reporter, 44 h; AID 651820; actives 3.4% (n = 340,000); also: potency is read from the fitted curve at half-maximal effect; % is scaled to controls: 0 for no effect and ±100 for the full control effect
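Compounds are dispensed onto cells plated 4 h earlier at 1,000 per well, with HCVcc-Cre virus (about 0.5 moi) added next. Following 44 h of culture, luminescent signal is measured for 15 sec after 15 min with substrate at room temperature.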
AMA1 RON2 block: disrupts binding of P. falciparum AMA1 to RON2 | AID 720542 | Potency, µM (series often up to 58.2 µM), for inactives: at the top dose activity change, negative = inhibition, actives largely listed as inhibitors | actives 0.2% (n = 360,000) | AlphaScreen AMA1-biotinylated RON2 peptide binding;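 also: potency is read from the fitted curve at half-maximal effect; 0% = vehicle wells and -100% = peptide control; nearly all actives have a fitted effect of over 45% in size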
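AMA1 (3D7) with his tag at 25 nM final met compounds first, then biotinylated RON2 peptide at 25 nM; detection used donor plus acceptor beads, 10 µg/mL apiece, read by AlphaScreen after 30 min at room temperature.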
Pf growth 96h: inhibits malaria parasite growth, 96 h | P. falciparum luciferase reporter growth, 96 h | Potency, µM (doses to about 28.7 µM), for inactives: at the top dose activity change, negative = inhibition, hits mostly inhibitors | actives 6.9% (n = 320,000) | AID 504834; also: potency is read from the fitted curve at half-maximal effect; % is scaled to controls: 0 for no effect and ±100 for the full control effect
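Plates of compound plus infected erythrocytes (2% hematocrit, 0.05% parasitemia final) incubate 96 hours, 37 C, 5% CO2. Detection reagent added; reduced luminescence from the parasites' luciferase reporter flags inhibition.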
Shiga toxin inh: inhibitors of Shiga toxin in Vero cells; AID 2315; actives 9.2% (n = 290,000); inhibition, % at 38.7 µM; Vero cells, Shiga toxin protein synthesis inhibition reporter; in the data active = inhibition mostly above about 28%, no sharp cut-off; inactive = mostly below about 43%; also: 0% is about no effect
CHX counter: counter-screen hit for Shiga toxin inhibitors, cycloheximide. cell reporter, cycloheximide protein synthesis inhibition counterscreen. max response, %. actives 12% (n = 300,000). AID 2314; in the data active = max response mostly above about 13%, no sharp cut-off; inactive = mostly below about 14%; also: read at 38.3 µM for the half of the compounds with a filed dose; 0% is about no effect
Active calls of the source: *; i = inactive; ? = inconclusive; · = no result shown; [ ] = another dose, or the depositor's remark. Unless noted, calls follow the shape of the dose curve; as a rule, active = well fitted curve in the direction sought with a large enough effect; inconclusive = small, poorly fitted or top-dose-only effect, or another doubt; inactive = no such curve, though single readings can be large; an effect the other way counts as inactive or inconclusive.

SMILES	Pf growth 48h	HCV inh	AMA1 RON2 block	Pf growth 96h	Shiga toxin inh	CHX counter
COc1ccc(C(=O)CCC(=O)Nc2cccnc2)cc1OC	6%	5%	3%	4%	11	-2
S=C(NCCCc1ccccc1)NCc1ccccc1	-24%	-14%	-8%	-13%	25*	26*
COc1ccccc1OCc1cc(C(=O)N(C)CCC2CCCCO2)no1 (configuration not stated)	8%	0%	-2%	?	126*	59*
COc1ccc(/C=C/C(=O)Oc2cc(O)cc(O)c2)cc1	?	20%	11%	?	35*	21*
CCc1cccc(C)c1NC(=O)CN1CCN(S(=O)(=O)c2ccc(C(C)(C)C)cc2)CC1	1.7µM*	2µM*	-1%	0.93µM*	·	·
O=C(NC(c1ccccc1)c1cc(Cl)c2cccnc2c1O)c1cccnc1 (configuration not stated)	0.66µM*	-13%	·	9%	-2	-1
CC(=O)c1ccc(NC(=O)CN2CCN(CC(=O)Nc3ccc(C(C)=O)cc3)CC2)cc1	0%	9%	17%	11%	1	-2
Nc1[nH]n(-c2ccccc2)c(=O)c1N=Nc1ccc2c(c1)OCO2	216%	-11%	0%	344%	121*	36*
O=C(Cc1cccs1)Nc1cccc(-c2ccc3nncn3n2)c1	?	5%	-3%	-12%	26	7
CCOC(=O)c1c(-c2ccccc2Cl)csc1NC(=O)c1cc(S(=O)(=O)N2CCOCC2)ccc1C	15µM*	?	0%	?	-8	-2
COc1ccccc1CNC(=O)COC(=O)C1CC1	-24%	1%	-7%	-4%	·	·
Cc1cccc(OCCC(=O)Nc2ccc(Cl)cc2F)c1	11%	-2%	34%	-86%	·	1
CC1Sc2ccc(S(=O)(=O)N3CCN(c4ccccc4)CC3)cc2NC1=O (configuration not stated)	-10%	?	-4%	?	-8	-2
Cn1c(=O)c2cc(NC(=S)NCc3ccccc3F)ccc2n1C	·	·	-6%	·	·	·
CC1(C(=O)Nc2ccccc2F)CCN1C(=O)Cc1ccc(-c2ccccc2)cc1 (configuration not stated)	·	·	1%	·	·	·
O=C(Nc1ccc2c(c1)OCO2)c1cc(C2CCCN(C(=O)CCc3ccccc3)C2)on1 (configuration not stated)	·	·	-6%	·	·	·
Cc1c(C(=O)OCC(=O)N2CCC(C)CC2)oc2ccccc12	66%	4%	1%	81%	·	·
CCCCC(=O)N(C)c1c(C)nc2ccc(C(=O)NCCN(C)C)cn12	·	·	0%	·	·	·
Cc1cccc(C)c1NC(=O)c1sc(N)nc1-c1ccccc1	-1%	-2%	10%	9%	-6	-5
COc1ccc(OC)c2sc(NC(=O)C3CC3)nc12	·	?	9%	-24%	-16	-5
CCCCc1c(O)n(-c2ccccc2)[nH]c1=O	·	·	·	·	-5	4
Cc1cccc(-c2nc(CCNC(=O)c3ccco3)cs2)c1	·	·	-9%	·	·	·
O=C1C(=O)N(CCCn2ccnc2)C(c2ccccn2)/C1=C(/O)c1ccccc1 (configuration not stated)	11%	·	·	?	-9	-7
N#Cc1c(-c2ccccc2)ccn(Cc2ccccc2Cl)c1=O	?	-7%	-7%	15µM*	-13	-3
COC(=O)CCC(=O)N1CCC(CCC(=O)NCc2ccc(F)cc2)CC1	-6%	-2%	-1%	5.2µM*	-8	-2
SMILES	Pf growth 48h	HCV inh	AMA1 RON2 block	Pf growth 96h	Shiga toxin inh	CHX counter
O=C(NC1CCCCC1)C(c1ccccc1)N(Cc1ccco1)C(=O)c1csnn1 (configuration not stated)	-19%	0%	-20%	5%	-6	1
COc1ccc2c(c1)[nH]c1c(N3CCSCC3)ncnc12	4.7µM*	-82%	-1%	6.6µM*	-6	-1
O=C1N[C@@H](Cc2ccccc2)C(=O)N2[C@H]1C[C@]1([C@]34C[C@H]5C(=O)N[C@@H](Cc6ccccc6)C(=O)N5[C@H]3N(S(=O)(=O)c3ccccc3)c3ccccc34)c3ccccc3N(S(=O)(=O)c3ccccc3)[C@H]21	1.5µM*	?	-4%	0.74µM*	·	·
CCCc1cc(=O)n2[nH]c(-c3ccccc3)cc2n1	195%	-30%	-2%	?	70*	30
CCC(C)n1c(SCC(=O)Nc2cc(C(C)(C)C)nn2-c2ccccc2)nc2ccccc2c1=O (configuration not stated)	10µM*	?	-15%	5.9µM*	15	-2
COC(=O)c1sccc1NC(=O)c1ccc2c(c1)OCO2	26%	-2%	33%	·	-8	7
O=C(Nc1ccccc1)C1CCCN(S(=O)(=O)c2ccc(-n3cnnn3)cc2)C1 (configuration not stated)	·	6%	6%	-4%	-10	-3
C=CCOC(=O)C1=C(C)NC(C)=C(C(=O)OCC=C)C1c1ccc(O)cc1	?	?	1%	4%	-7	0
CCOC(=O)C1=C(C)n2c(s/c(=C/c3cccc([N+](=O)[O-])c3)c2=O)=NC1c1ccc(O)c(OC)c1 (configuration not stated)	2.9µM*	8.9µM*	-6%	·	-2	-4
Nc1ncnc2c1cnn2C1CCCCC1	73%	8%	-1%	?	4	3
Nc1ccc(-c2nc3ccc(-c4nc5ccccc5o4)cc3[nH]2)cc1	9.3µM*	?	0%	24%	39	28*
COc1ccc(NC(=O)Nc2ccc(C(C)C)cc2)cc1	27%	-22%	-22%	48%	58*	19*
CC(=O)Nc1ccccc1C(=O)OCC(=O)c1ccc2ccccc2c1	35%	1%	1%	-3%	76*	28*
COc1ccc(C(O)c2nc(-c3cccc(O)c3)cs2)cc1 (configuration not stated)	·	·	-4%	·	·	·
Cn1c(NN)nc2ccccc2c1=O	8%	7%	-1%	347%	33*	36*
CC(=O)Nc1ccccc1OCc1cnc(Cl)s1	0%	12%	4%	-24%	7	1
Cc1ccccc1-c1cc(C(=O)NCc2cccc(Br)c2)nn1CC1CC(c2cccc([N+](=O)[O-])c2)=NO1 (configuration not stated)	·	?	-1%	·	·	·
C=CCOc1ccc(C(=O)c2ccccc2)c(OCC(=O)NC2(C#N)CCCC2)c1	?	?	-17%	?	-3	-2
CC1Nc2ncnc(N3CCc4ccccc4C3)c2N(Cc2ccc(Br)cc2)C1=O (configuration not stated)	2.1µM*	?	11%	6.6µM*	·	·
O=C1CCC(CCC(=O)N2CCCC(C(=O)c3cccc(C(F)(F)F)c3)C2)=NN1 (configuration not stated)	47%	10%	?	13%	15	11*
CCC1Sc2ccc(S(=O)(=O)Nc3ccc(OC)c(OC)c3)cc2NC1=O (configuration not stated)	11%	10µM*	-1%	0%	43	8
Cc1nn(C)c(Oc2cccc(Cl)c2)c1C#N	-3%	-16%	21%	2%	-2	1
Cc1cc(Cl)cc(C)c1OCCNCc1ccccc1	3%	3%	-4%	?	·	-3
Oc1ccc(-c2csc(-c3cccnc3)n2)c(O)c1	129%	?	21%	?	111*	35*
Cc1cc(C)c2cc(C(c3nnnn3C3CCCC3)N3CCOCC3)c(=O)[nH]c2c1 (configuration not stated)	?	-9%	3%	0%	-4	13

Screens: PubChem BioAssay, National Center for Advancing Translational Sciences (NCATS)
